Assay results taken from the supplement of paper PMC10811239.

Tests used:
Assay in all cases: bioluminescence (viable cell) signal fold change after vs before treatment, normalised to DMSO (ratio); higher = more tumour cell growth / less inhibition
Settings in all cases: 10 µM; treatment time 6 days
[1] = system: LEGO organoid PT (PTEN-/-; TP53-/-)
Experimental: (§1)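 Luc2-labelled iPSC-derived glioblastoma-like organoids (LEGOs, genotypes PT = PTEN-/-;TP53-/-, PTCC = plus CDKN2A/B-/-, PTN = plus NF1-/-) were treated with 10 uM drug for 6 days (applied every other day) at 37 C. Bioluminescence imaging was done before treatment and 2 days after the last dose. BLI signals were normalised to the DMSO control on the same day and then to the pre-treatment signal (N=3).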

[2] = system: LEGO organoid PTCC (PTEN-/-; TP53-/-; CDKN2A-/-; CDKN2B-/-)
Experimental: as §1

[3] = system: LEGO organoid PTN (PTEN-/-; TP53-/-; NF1-/-)
Experimental: as §1

| SMILES | bioluminescence [1] | bioluminescence [2] | bioluminescence [3] |
| --- | --- | --- | --- |
| C[C@@H]1C[C@H]2[C@@H]3CCC4=CC(=O)C=C[C@]4(C)[C@@]3(F)[C@@H](O)C[C@]2(C)[C@@]1(O)C(=O)CO [Dexamethasone] | 0.763 | 1.28 | 1.71 |
| C[C@@H](Oc1cc(-c2cnn(C3CCNCC3)c2)cnc1N)c1c(Cl)ccc(F)c1Cl [Crizotinib] | 0.492 | 0.43 | 0.303 |
| CC(C)CN(C[C@@H](O)[C@H](Cc1ccccc1)NC(=O)O[C@H]1CCOC1)S(=O)(=O)c1ccc(N)cc1 [Amprenavir] | 0.802 | 0.498 | 0.695 |
| CCc1cc2c(cc1N1CCC(N3CCOCC3)CC1)C(C)(C)c1[nH]c3cc(C#N)ccc3c1C2=O.Cl [Alectinib hydrochloride] | 0.656 | 0.838 | 1.36 |
| COc1cc2c(cc1OC)C(=O)C(CC1CCN(Cc3ccccc3)CC1)C2.Cl (stereo unspecified) [Donepezil HCl] | 0.543 | 0.812 | 0.746 |
| CCCCCCCCCC(=O)OCCN1CCN(CCCN2c3ccccc3Sc3ccc(C(F)(F)F)cc32)CC1 [Fluphenazine decanoate] | 0.875 | 2.63 | 0.964 |
| CN1[C@@H]2CCC[C@H]1C[C@@H](NC(=O)c1nn(C)c3ccccc13)C2.Cl [Granisetron hydrochloride] | 0.715 | 0.701 | 1.92 |
| COc1cc(C(=O)NCc2ccc(OCCN(C)C)cc2)cc(OC)c1OC.Cl [Trimethobenzamide hydrochloride] | 1.11 | 0.906 | 0.646 |
| CCN(CC)CCNC(=O)c1cc(Cl)c(N)cc1OC [5-Chloro-2-methoxyprocainamide] | 1.1 | 0.329 | 1.62 |
| CCCCOc1ccc(C(=O)CCN2CCCCC2)cc1.Cl [Dyclonine hydrochloride] | 0.967 | 1.03 | 1.13 |
| CC(C)NCC(O)COc1cccc2ccccc12.Cl (stereo unspecified) [Propranolol hydrochloride] | 1.03 | 0.672 | 1.25 |
| C#CCN[C@@H]1CCc2ccccc21.CS(=O)(=O)O [Rasagiline Mesylate] | 0.604 | 2.02 | 1.25 |
| COc1ccc2c(c1)c(CC(=O)O)c(C)n2C(=O)c1ccc(Cl)cc1 [Indometacin] | 1.04 | 1.24 | 1.76 |
| C=C/C=C/C[C@@H](C)[C@@H](O)[C@H]1C(=O)N[C@@H](CC)C(=O)N(C)CC(=O)N(C)[C@@H](CC(C)C)C(=O)N[C@@H](C(C)C)C(=O)N(C)[C@@H](CC(C)C)C(=O)N[C@@H](C)C(=O)N[C@H](C)C(=O)N(C)[C@@H](CC(C)C)C(=O)N(C)[C@@H](CC(C)C)C(=O)N(C)[C@@H](C(C)C)C(=O)N1C [Voclosporin] | 0.414 | 0.723 | 0.446 |
| C#CCN[C@@H]1CCc2ccccc21 [Rasagiline] | 2.76 | 1.19 | 0.976 |
| O=c1cc(O)c(Cl)c[nH]1 [Gimeracil] | 0.79 | 0.774 | 1.25 |
| CC(C)c1nc(CN(C)C(=O)N[C@H](C(=O)N[C@@H](Cc2ccccc2)C[C@H](O)[C@H](Cc2ccccc2)NC(=O)OCc2cncs2)C(C)C)cs1 [Ritonavir] | 1.3 | 2 | 1.83 |
| NC(=O)N[C@@H](CCC(=O)O)C(=O)O [Carglumic Acid] | 1.27 | 0.631 | 1.55 |
| O=C(CCCN1CCC(O)(c2ccc(Cl)cc2)CC1)c1ccc(F)cc1 [Haloperidol] | 0.925 | 0.956 | 0.771 |

| SMILES | bioluminescence [1] | bioluminescence [2] | bioluminescence [3] |
| --- | --- | --- | --- |
| CS(=O)(=O)c1ccc(C2=C(c3ccccc3)C(=O)OC2)cc1 [Rofecoxib] | 1.25 | 0.638 | 2.18 |
| CN(C)CCOC(C)(c1ccccc1)c1ccccn1.O=C(O)CCC(=O)O (stereo unspecified) [Doxylamine succinate] | 0.83 | 1.17 | 0.999 |
| CN1CCN(CCCN2c3ccccc3Sc3ccc(C(F)(F)F)cc32)CC1.Cl.Cl [Trifluoperazine dihydrochloride] | 0.771 | 1.31 | 1.23 |
| CC(C)(C)c1cc(C(C)(C)C)c(NC(=O)c2c[nH]c3ccccc3c2=O)cc1O [Ivacaftor] | 0.378 | 0.191 | 0.603 |
| CN(C)CC(c1ccc(O)cc1)C1(O)CCCCC1.O=C(O)CCC(=O)O (stereo unspecified) [Desvenlafaxine succinate hydrate] | 1.67 | 0.582 | 0.536 |
| NC[C@H]1CC[C@H](C(=O)O)CC1 [Amstat] | 1.51 | 0.622 | 0.778 |
| Cc1ccc(Nc2nccc(N(C)c3ccc4c(C)n(C)nc4c3)n2)cc1S(N)(=O)=O [Pazopanib] | 0.948 | 0.395 | 0.583 |
| C[C@]12CC[C@@H]3c4ccc(O)cc4CC[C@H]3[C@@H]1CC[C@@H]2O [Estradiol] | 0.389 | 0.435 | 1.18 |
| CN=C(NC#N)NCCSCc1nc[nH]c1C [Cimetidine] | 1.14 | 2.25 | 1.65 |
| CCN(CC)CC(=O)Nc1c(C)cccc1C [Xylocaine] | 1.02 | 1.13 | 1.22 |
| NC(=O)c1ncn([C@@H]2O[C@H](CO)[C@@H](O)[C@H]2O)n1 [Ribavirin] | 0.826 | 1.89 | 0.822 |
| CCCOc1ccc(S(=O)(=O)NCCC2CCCN2C)cc1-c1nc2c(CCC)nn(C)c2c(=O)[nH]1 (stereo unspecified) [Udenafil] | 1.36 | 1.32 | 1.09 |
| O=C(O)c1cccnc1 [Niacin] | 0.772 | 2.03 | 1.59 |
| O=C([O-])CCCc1ccccc1.[Na+] [Sodium Phenylbutyrate] | 1.37 | 0.911 | 3.02 |
| CC(C(=O)O)c1ccc(-c2ccccc2)c(F)c1 (stereo unspecified) [Flurbiprofen] | 1.09 | 0.856 | 1.47 |
| CC(C)NCC(O)COc1ccc(CC(N)=O)cc1 (stereo unspecified) [Atenolol] | 1.39 | 0.484 | 0.649 |
| Cc1cn([C@H]2C=C[C@@H](CO)O2)c(=O)[nH]c1=O [Stavudine] | 3.29 | 0.83 | 0.812 |
| COC(=O)N[C@H](C(=O)N[C@@H](Cc1ccccc1)[C@@H](O)CN(Cc1ccc(-c2ccccn2)cc1)NC(=O)[C@@H](NC(=O)OC)C(C)(C)C)C(C)(C)C.O=S(=O)(O)O [Atazanavir sulfate] | 1.05 | 0.573 | 6.56 |
| CC1=NN(c2ccccc2)C(=O)C1 [Edaravone] | 0.893 | 0.508 | 1.12 |

| SMILES | bioluminescence [1] | bioluminescence [2] | bioluminescence [3] |
| --- | --- | --- | --- |
| CC1(C)S[C@@H]2[C@H](NC(=O)[C@H](N)c3ccc(O)cc3)C(=O)N2[C@H]1C(=O)O.O.O.O [Amoxicillin trihydrate] | 1.03 | 2.36 | 0.841 |
| Cl.Nc1c2c(nc3ccccc13)CCCC2.O [Tacrine hydrochloride hydrate] | 0.719 | 0.819 | 1.22 |
| Cc1nc2c([nH]1)CCN(C(=O)c1ccc(NC(=O)c3ccccc3-c3ccccc3)cc1)c1ccccc1-2.Cl [Conivaptan hydrochloride] | 0.674 | 3.25 | 0.375 |
| Cl.O[C@@H](c1cc(C(F)(F)F)nc2c(C(F)(F)F)cccc12)[C@H]1CCCCN1 [Mefloquine hydrochloride] | 0.499 | 0.922 | 0.359 |
| CCC1=CC2CN(C1)Cc1c([nH]c3ccccc13)[C@](C(=O)OC)(c1cc3c(cc1OC)N(C)[C@H]1[C@@](O)(C(=O)OC)[C@H](OC(C)=O)[C@]4(CC)C=CCN5CC[C@]31[C@@H]54)C2.O=C(O)[C@H](O)[C@@H](O)C(=O)O.O=C(O)[C@H](O)[C@@H](O)C(=O)O (stereo partly specified) [Vinorelbine ditartrate] | 0.558 | 0.445 | 1.54 |
| C[C@@H]1COCCN1c1cc(C2([S@](C)(=N)=O)CC2)nc(-c2ccnc3[nH]ccc23)n1 [Ceralasertib] | 0.917 | 1.4 | 0.823 |
| Cc1ccccc1C(OCCN(C)C)c1ccccc1.Cl (stereo unspecified) [Orphenadrine hydrochloride] | 1.02 | 1.18 | 1.59 |
| Cc1cn([C@H]2C[C@H](N=[N+]=[N-])[C@@H](CO)O2)c(=O)[nH]c1=O [Zidovudine] | 5.37 | 1.35 | 3.76 |
| COc1cc(Nc2ncc(F)c(Nc3ccc4c(n3)N(COP(=O)(O)O)C(=O)C(C)(C)O4)n2)cc(OC)c1OC [Fostamatinib] | 0.0894 | 0.182 | 0.0646 |
| Cc1ncc([N+](=O)[O-])n1CCO [Metronidazole] | 0.839 | 0.966 | 1.56 |
| OC(Cn1cncn1)(Cn1cncn1)c1ccc(F)cc1F [Fluconazole] | 1.04 | 0.967 | 1.54 |
| O=C1Nc2ccc(Cl)cc2[C@@](C#CC2CC2)(C(F)(F)F)O1 [Efavirenz] | 0.965 | 1.96 | 0.908 |
| CCOC(=O)N1CC\C(CC1)=C1\c2ccc(Cl)cc2CCc2cccnc12 [Loratadine] | 0.684 | 1.05 | 1.36 |
| CCC(=O)NCC[C@@H]1CCc2ccc3c(c21)CCO3 [Ramelteon] | 0.961 | 1.56 | 2.06 |
| CCc1c2c(nc3ccc(OC(=O)N4CCC(N5CCCCC5)CC4)cc13)-c1cc3c(c(=O)n1C2)COC(=O)[C@]3(O)CC.Cl.O.O.O [Irinotecan hydrochloride trihydrate] | 0.98 | 0.793 | 1.15 |
| CCN(CC)CC(=O)Nc1c(C)cccc1C.Cl [Lidocaine hydrochloride] | 1.49 | 1.11 | 1.08 |
| Cc1ccc(C(=O)c2cc(O)c(O)c([N+](=O)[O-])c2)cc1 [Tolcapone] | 1.1 | 2.93 | 1.31 |
| CN(C/C=C/C#CC(C)(C)C)Cc1cccc2ccccc12 [Terbinafine] | 0.601 | 1.04 | 2.32 |
| N[C@@H](Cc1ccc(O)c(O)c1)C(=O)O [Levodopa] | 0.963 | 1.76 | 1.33 |
